Experimental findings from PubChem BioAssay AID2676 (National Center for Advancing Translational Sciences (NCATS), 2010) are described below.

Screen size: about 370,000 compounds; about 1,100 (0.3%) were called active. Not shown: some 1% with an inconclusive outcome. Calls follow the shape of the dose curve; as a rule, active = well fitted activation curve with a large enough effect; inconclusive = small, poorly fitted or top-dose-only effect; inactive = flat fitted curve, though single readings scatter. For the sample, actives were picked, then their nearest neighbours and some compounds at random.
% is scaled to controls: 0 for no effect and ±100 for the full control effect.

In the assay the target is Relaxin receptor 1 (Homo sapiens) (UniProt Q9HBX9). The assay can be described thus: qHTS Assay for Agonists of the Relaxin Receptor RXFP1. Also: nearly all actives have a fitted effect of over 60% in size. The settings on record: HEK293T-RXFP1 cAMP TR-FRET, 30 min; series mostly up to 57.5 µM; activation: at the top concentration. An excerpt: NIH Chemical Genomics Center [NCGC] NIH Molecular Libraries Probe Production Centers Network [MLPCN] MLPCN Grant: R03 MH085705-01A1 Assay Submitter (PI): Alexander Agoulnik NCGC Assay Overview: The relaxin hormone is involved in the variety of biological functions in normal tissues and diseases. The role of relaxin is well-established in female reproduction and parturition, mammary gland and endometrial development, maintenance of myometrial quiescence during pregnancy. Relaxin signaling through its G protein-coupled receptor (GPCR) RXFP1 results in ECM remodeling through regulation of collagen deposition, cell invasiveness, proliferation and overall tissue homeostasis. […] Recombinant human relaxin (rhRlx) is currently being tested in clinical trials as a protective agent in congestive heart failure, in treating severe preeclampsia, and as an anti-fibrotic agent in systemic sclerosis. Upon relaxin binding RXFP1 activation leads to the activation of adenylate cyclase (AC) via Gs. cAMP will activate PKA, which phosphorylates many signaling proteins. Thus, detection of cAMP increase is an easy and reliable indication of relaxin receptor activation. To screen for agonists of the relaxin receptor, a HEK293T cell line stably transfected with RXFP1 was used. RXFP1 activation was assayed by changes in cAMP levels as detected with a time-resolved fluorescence energy transfer (TR-FRET) cAMP detection kit.
Relaxin receptor 1 (Homo sapiens), sequence (Q9HBX9 whole entry, looked up): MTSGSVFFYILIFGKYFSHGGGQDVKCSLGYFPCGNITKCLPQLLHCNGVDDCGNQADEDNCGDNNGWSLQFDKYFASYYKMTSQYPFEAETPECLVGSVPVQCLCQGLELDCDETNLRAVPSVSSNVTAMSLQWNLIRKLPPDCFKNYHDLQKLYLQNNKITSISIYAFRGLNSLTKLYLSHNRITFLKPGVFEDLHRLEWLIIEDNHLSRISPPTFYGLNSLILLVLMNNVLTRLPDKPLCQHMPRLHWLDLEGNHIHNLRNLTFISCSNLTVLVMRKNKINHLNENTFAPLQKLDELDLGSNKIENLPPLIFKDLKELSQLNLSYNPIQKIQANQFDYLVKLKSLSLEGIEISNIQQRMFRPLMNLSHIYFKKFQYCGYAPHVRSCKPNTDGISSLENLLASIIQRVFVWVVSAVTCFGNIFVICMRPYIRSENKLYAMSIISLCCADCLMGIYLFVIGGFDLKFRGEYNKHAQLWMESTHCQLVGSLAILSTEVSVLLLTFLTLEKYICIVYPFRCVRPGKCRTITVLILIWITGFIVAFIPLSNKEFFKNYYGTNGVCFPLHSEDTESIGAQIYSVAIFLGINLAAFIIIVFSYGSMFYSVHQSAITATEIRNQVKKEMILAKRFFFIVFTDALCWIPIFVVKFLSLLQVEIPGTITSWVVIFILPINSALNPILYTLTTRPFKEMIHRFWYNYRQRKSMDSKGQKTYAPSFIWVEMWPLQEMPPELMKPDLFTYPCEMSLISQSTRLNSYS
NCGC Assay Protocol Summary: This is a cell-based assay for cAMP second messenger response to screen for agonists of the RXFP1 receptor. The assay was conducted in the presence of a PDE4 inhibitor (Ro 20174). The cells were lysed and the cAMP levels were measured with a TR-FRET cAMP kit. Presence of cAMP in the cell lysate disrupts binding between the cryptate-labeled anti-cAMP and d2-labeled cAMP pair, leading to a decrease in the TR-FRET signal. Data were normalized to the controls for basal activity (buffer only) and 100% activity (29 nM porcine relaxin). The EC50 values were determined from concentration-response data modeled with the standard Hill equation 1536-well assay protocol for the HEK293 RXFP1 cAMP assay: (1) Add 3 ul HEK293 RXFP1 cell culture. 2000 cells/well in DMEM/F12, 10% FBS, 1x Pen/Strep (dispensed offline with MultiDrop Combi). (2) Incubate 16-24 hr at 37C, 5% CO2. (3) Add 1 ul 400uM Ro20174 in DPBS, 0.05% BSA, 0.005% Tween 20. (3) Add 23 nl compounds in DMSO solution. Final concentration was 0.5 - 58 uM. (4) Incubate 30 min at 37C, 5% CO2. (5) Add 1 ul cAMP-d2 in lysis buffer (HTRF cAMP HiRange kit, CisBio). (6) Add 1 ul anti-cAMP antibody-cryptate in lysis buffer (HTRF cAMP HiRange kit, CisBio). (7) Incubate 30 min at room temperature. (6) Detect the assay plate in a ViewLux plate reader (PerkinElmer) with Ex=320 nm, Em1=615 nm and Em2=665 nm. Keywords: relaxin, RXFP1, RXFP2, G-protein coupled receptor, cAMP, agonist, high throughput screening, MLSMR, MLSCN, NIH Roadmap, qHTS and NCGC
A general note: Quantitative high-throughput screening tests each substance at several concentrations.
Regarding `CCc1ccc(CN(Cc2ccco2)C(=O)COc2ccc(Cl)c(C)c2)cc1`, the “activation” value is -2.55% (inactive). Next, `CCOc1ccccc1C(=O)NCC(c1ccc(N(C)C)cc1)N1CCCC1` (configuration not stated): -0.212% (inactive); `Cc1cccc(Nc2cc(C)nc(-n3nc(C)cc3C)n2)c1`: 2.8% (inactive); `Cc1ccc2oc(=O)c3cnn(CC(=O)NCc4ccccc4Cl)c3c2c1`: 11.8% (inactive).

As for `Cc1ccc(-c2cnc(NCc3ccc(C(C)C)cc3)n2C)cc1`, the “activation” value was 2.92% (inactive). Next, `COc1ccc(/C=C/c2nc(C#N)c(NCc3ccc(F)cc3)o2)cc1OC`: 7.14% (inactive); `COc1cccc(-c2nnc3n(CCc4ccccc4)c(=O)c4ccccc4n23)c1O`: -6.16% (inactive). On to `CCCSc1ncc(Cl)c(C(=O)Nc2sc3c(c2C(=O)NCCOC)CCCC3)n1`, for which the “activation” value is 0.71% (inactive). With `O=C(COc1ccccc1Cl)Nc1ccc2nc(SCC(=O)N3CCCC3)sc2c1`, the “activation” value is -0.6% (inactive). Next, `Cc1ccc(CNC(=O)CCc2c(C)nn(-c3ccc(N4CCCC4)nn3)c2C)cc1`: 1.44% (inactive); `Cc1cc(C)c(NC(=O)CN2C(=O)c3cccnc3Oc3ccc(Cl)cc32)c(C)c1`: -0.402% (inactive); `Cc1cccc(CSc2nc3ccncc3n2CC(=O)N(C)C2CCCCC2)c1`: 26.3% (inactive). Under `O=C(CSc1nccn1Cc1ccc(F)cc1)NCc1ccccc1` stands 1.6% (inactive); under `Cc1ccc(NC(=O)CSc2nnc3[nH]c(=O)cc(C)n23)cc1Cl`, 1.96% (inactive); under `COc1ccc(-c2nc(SCC(=O)N3CCCCC3C)n[nH]2)cc1` (configuration not stated), 4.16% (inactive). Regarding `O=C(c1cccc(Br)c1)N1CCN(Cc2cc(=O)n3nc(-c4ccccc4)sc3n2)CC1`, the “activation” value is 0.565% (inactive). Under `Cc1ccc(-n2cnc3cc(C(=O)NCCC4=CCCCC4)ccc32)cc1Cl` stands -0.218% (inactive); under `Brc1ccc2c(c1)NC(c1cccnc1)=NC(c1ccccc1)=N2`, 2.1% (inactive). Next, `CCc1cnc2c(c1SCC(=O)N1CCC(C)CC1)c(=O)n(C)c(=O)n2C`: 12.8% (inactive); `Cc1cc(C)c(/C=C/c2onc(C)c2S(=O)(=O)N2CCC(C(=O)Nc3ccc(Cl)cc3C)CC2)c(C)c1`: 0.56% (inactive); `CCCNC(=O)c1ccc2c(c1)ncn2-c1ccc(C)cc1C`: -0.066% (inactive). Next, `COc1ccc(S(=O)(=O)NCc2cccn2Cc2cccc(C)c2)cc1Cl`: 3.64% (inactive). As to `CCOC(=O)N1CCc2c(sc(NCc3cccc(F)c3)c2C(=O)Nc2ccccc2OCC)C1`, the “activation” value was 3.22% (inactive).

On to `COc1cccc(OCCn2c(-c3ccc(Br)cc3)nc3ccccc3c2=O)c1`, for which the “activation” value was -2.88% (inactive). Next, `O=C(CCS(=O)(=O)c1ccc2c(c1)NC(=O)CO2)Nc1cccc(C(F)(F)F)c1`: -0.361% (inactive); `CCOc1ccc(C(=O)/C=C/c2cn(CC(O)CN3CCCCCC3)c3ccccc23)cc1` (configuration not stated): -1.71% (inactive). Regarding `COc1ccc(N2CCN(C(=O)CSCc3nc(-c4ccccc4Cl)oc3C)CC2)cc1`, the “activation” value was 0.152% (inactive). As to `Cc1ccc(NC(=O)NC(C)c2c(-n3cccc3)sc(C)c2C)c(C)c1` (configuration not stated), the “activation” value is -0.32% (inactive). With `CCc1cc2c(cc3c(=O)n(CC(=O)NCc4cccc(Cl)c4)nc(CC)n32)s1`, the “activation” value is 12.2% (inactive). Next, `Cc1ccc(-n2ncc3c(N4CCC(C(N)=O)CC4)ncnc32)cc1`: 16.5% (inactive); `COC(=O)c1ccc(NC(=O)CCc2c(C)nc3c(c(C)nn3-c3ccc(C)cc3)c2C)cc1`: -1.04% (inactive); `CCCCOc1ccc(CN2C(=O)C(=O)c3cc(Br)cc(C)c32)cc1OC`: 0.139% (inactive). On to `CCOc1ccccc1CNC(=O)Nc1cn(CC(C)C)c(=O)c2ccccc12`, for which the “activation” value is -0.657% (inactive).

`CN(Cc1ccccc1)C(=O)c1cn(C)c2ccc(S(=O)(=O)N3CCCCC3)cc2c1=O`: the “activation” value is -0.519% (inactive). Under `Cc1ccccc1CNC(=O)Cn1c(C)c2cnn(-c3ccccc3)c(=O)c2c1C` stands 1.46% (inactive). With `Cc1ccc2oc3c(c(=O)c2c1)C(c1ccc(O)cc1)N(Cc1ccc2c(c1)OCO2)C3=O` (configuration not stated), the “activation” value was -0.0237% (inactive). Under `COc1ccc(N2CCN(C3=NS(=O)(=O)C(c4cccc(Br)c4)=C3C)CC2)cc1` stands -0.541% (inactive). With `COc1cccc(CNC(=O)Cn2c(=O)c3cccn3c3ccc(F)cc32)c1OC`, the “activation” value is 2.2% (inactive). Under `COc1ccccc1-c1nnc(SCC(N)=O)o1` stands 11.1% (inactive); under `CC(C)(C)c1ccc(OCC(=O)N2CCC(c3nc4ccccc4s3)CC2)cc1`, -0.849% (inactive). With `Cc1c(-c2nsc(NC(=O)c3cccc(Cl)c3)n2)nnn1-c1ccccc1C(F)(F)F`, the “activation” value is -0.886% (inactive). As for `COc1ccc(-n2c(SCC(N)=O)nc3c(oc4ccccc43)c2=O)cc1`, the “activation” value is 0.504% (inactive). Next, `COc1ccc2oc(-c3ccc(C)c(NC(=O)c4sc5ccccc5c4Cl)c3)nc2c1`: 2.29% (inactive); `O=C(Nc1ccc(Br)cc1)c1cc2nc(-c3ccccc3)cc(-c3ccccc3)n2n1`: 3.76% (inactive). Regarding `CC1=C(C(=O)N2CCN(c3cccc(C(F)(F)F)c3)CC2)C2(CCCCC2)OC1=O`, the “activation” value was -0.574% (inactive). `COc1ccc(S(=O)(=O)N2CCOCC2)cc1NC(=O)CSc1cc(C)ccc1C`: the “activation” value is -2% (inactive). For the compound `Cc1ccccc1NC(=O)c1cc2c([nH]c1=O)CC(C)(C)CC2=O`, the “activation” value is 19% (inactive).
